According to the supplement of paper PMC6555819:

Tested on: RARg:RXRa (NR concentration 270 nM, RXRa partner concentration 90 nM)
Experiment: PBM binding z-score (relative to random genomic background probes); higher = stronger binding; sequences stand for … in GC…GCGATTGACAGCGTAGAATGAAGG
Summary of the method: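 Antibodies against each partner of ligand-free nuclear receptor dimers (one per run) detected binding on custom Agilent 4×180K protein-binding microarrays after 1 h incubation. The double-stranded probes had 34-nt variable regions carrying direct-repeat seeds, single-nucleotide variants, half-site ablations and random human genomic background sequences. Binding z-scores, from regression-normalized fluorescence, use the random background probes as reference.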

Row | Sequence | PBM binding z-score
1 | CGAACTAGGTTAAGGACAGTGAATCTCCGCACGC | 0.615
2 | CATACAGGGTCAGCTAGGCGAGAGTAGGGACGGC | 4.39
3 | ACAGACAGGTGATGTAGGTAACTCAGGCTATCAT | 0.333
4 | TGAATGAGGTTATAAGATCAGGTAACGTTGCAAA | 1.41
5 | TCTCGGAGGACACGAAAGGTCAGAGCTCGACATC | 4.97
6 | TCTCGGAGGACACGAAGGTCAGAGCATTCCAGAG | 3.22
7 | ATATGTAGGTTAAGGATCATTCAGGTTGGTTCGC | 0.99
8 | CAAACTAGGTCAAGAGGTAAAAGTCCGCTTCCCG | 4.71
9 | TCTCGGCGGACACGAAAGGTCAGAGCTCGACATC | 4.12
10 | AGAACGAGGGCAATGAGTTGATATCACGGGTGGC | 1.33
11 | CCTACTGGGCCATTCAGACGTCATTGATCATATG | -0.25
12 | TTACCAAGGTGAGCTGAGTTCGTTGATCCAACTC | 0.2
13 | TCTTGTAGATCAAAGGTTAAGAACGCCGAAGCCT | 1.82
14 | TCTCGGAGGACACGAAGGTCAGACCTTTCCAGAG | 3.27
15 | ATCTCTAGGGAAAAGTTCAGTGAATCCCGAGGAT | 1.23
16 | CCTAGGAGGACAACAGGAGGTCAGAGCTGCCAGA | 3.49
17 | CCGACTGGGGCCGAAAGGTTACCATACCATCCGG | 2.18
18 | CAAACTAGGTGAAGAGGTCAAAGTCCGCTTCCCG | 5.44
19 | CCGACTGGGGCATAAGGTCACCATAAGCCAGCCC | 4.86
20 | CCTGGTTGGTCAAGGTCACACACGCTATAGGTAC | 4.58

Row | Sequence | PBM binding z-score
21 | AATACAGGGTCACTAGGCCAGGGTAGGTACGAAT | 4.88
22 | GCTGCTAGGTCAGGTTGGTCAGCGAACGGGTACG | 2.68
23 | CAAACTAGGTCAAGAGGTCAAAGTACGCTTCCCG | 8.23
24 | AGAATGAGGTTATTAAGATCAGGTAATTGCGGTC | 1.13
25 | TATCCTAGGTCATTGGGCCAGTATAGTACGCATC | 4.22
26 | TCTATTAGATGATTAGGGCAACCGAAACAGCGGA | 0.609
27 | ATCTCTAGGTCAGACTCAGTTCAGTGAAGAACGC | 3.81
28 | CGTCCAAGGTCGGCAGGTCAGTGAAAGCGACGTG | 3.38
29 | TGAATGAGGTTAAAGAGCAGGGAACGTGGCGTCG | 2.13
30 | CCTGGCAGGCCAATCTGGGTCACTCAAGGCTTGA | 1.11
31 | CCTTACGGGTCATTGACAGGTTATAGCATTTGGA | 5.75
32 | AGAATGAGTTTAAGATCAGGGAAACAGAATACAT | 0.254
33 | CCTACTGGGCCATTCAGAGGTAATTGATCATATG | 0.0655
34 | TCTGCTAGGTCAGTTGGTCAGCTATCGAGCTGCC | 2.62
35 | CCTACTGGGCTATCAGGTCATTGATATCAACGTT | 1.56
36 | CAAACTGGGTCAAGAGGTCAAAGTCCGCTTCCCG | 7.97
37 | CGTCCACGGTCAGCAGGTCAGTGAAAGCGACGTG | 2.99
38 | TCTTGTAGATCAAATGTTAAGAAAGCCGAAGCCT | -0.173
39 | GCTGCTAGGTCAACTGATGGTCCGCTAAAGCTCG | 4.2
40 | CCGATTGGGGCAGAAAGGTTACCATACCATCCGG | 1.61
